Compound activity as filed in PubChem BioAssay.
A selection: hits, their analogues and other compounds. The true share with any hit is near 19%.
HT1080 IDH1KD tx = toxicity to HT-1080 IDH1 knockdown cells (counter line); hit rate 2% among 360,000; HT-1080 IDH1 knockdown viability, ATP luminescence, 48 h; Potency, µM (top dose mostly 46.1 µM), hits mostly cytotoxic
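In this qHTS, HT-1080 cells depleted of IDH1 are exposed for 48 h at 37 °C to compound titrations. Toxicity is scored from CellTiter-Glo luminescence, with DMSO as full viability and medium alone as none.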
DT40 TDP1 no CPT = qHTS for Inhibitors of human tyrosyl-DNA phosphodiesterase 1 (TDP1): qHTS in cells in absence of CPT; DT40 Tdp1-/- hTDP1 cells, no CPT, ATP luminescence, 48 h; Potency, µM (titrated, usually from 46.2 µM), usual class: inhibitors; hit rate 15% among 420,000; further: nearly all actives have a fitted effect of over 55% in size
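Readout: luminescence from CellTiter-Glo after 30 min in the dark at RT. Cells: DT40 Tdp1-/- with stable hTDP1, 400/well. Exposure: compounds alone, ≥48 hr, 37 °C.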
HT1080NT lethal = kills 2HG-producing HT-1080-NT fibrosarcoma cells. Potency, µM (titrated, usually from 46.1 µM), usual class: cytotoxic. HT-1080-NT fibrosarcoma viability, CellTiter-Glo ATP luminescence, 48 h. hit rate 1.6% among 360,000;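 further: NT is the 2HG producing partner of a matched IDH1 knockdown line; nearly all actives have a fitted effect of over 55% in size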
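Viability of the 2HG-overproducing fibrosarcoma line after 48 hours of compound exposure at 37 degrees C was determined by luminescence with CellTiter-Glo, and concentration-effect curves were then fitted and categorized.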
IL-1B inflam inh = inflammasome signaling inhibition, IL-1 beta readout. THP-1 LPS/ATP IL-1B secretion, AlphaLISA, 16 h; hits give low values. activity change, % at 57.5 µM. hit rate 4.7% among 360,000; in the data active means activity change below about -50%; inconclusive means mostly about -30% to -49%
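Secreted IL-1B measured by AlphaLISA bead assay after 16 h compound exposure of THP-1 cells; compounds (final up to 57.5 uM) added 1 h before LPS (250 ng/mL) and ATP (1.25 mM) stimulation; lower signal means less secretion.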
DT40 TDP1 CPT = growth inhibition of DT40 Tdp1-/-;hTDP1 cells with camptothecin (screen for TDP1 inhibitors); chicken DT40 Tdp1-/-;hTDP1 cells + 20 nM CPT, ATP luminescence, 48 h; Potency, µM (doses to about 46.2 µM), most hits filed as inhibitors; hit rate 12% among 420,000; AID 686979; further: nearly all actives have a fitted effect of over 55% in size
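Chicken DT40 Tdp1-/- cells complemented with human TDP1, 400 cells/well, exposed to compounds plus 20 nM camptothecin for at least 48 h at 37 C; viability read as ATP content by CellTiter-Glo luminescence.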
ELG1 repair inh = ELG1-dependent DNA repair inhibition; HEK293T ELG1-luciferase reporter, luminescence, 16 h; DNA damage induced by 5-fluorouridine; Potency, µM (doses to about 46.1 µM), actives largely listed as inhibitors; hit rate 2.3% among 330,000; AID 504467; further: nearly all actives have a fitted effect of over 55% in size
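Quantitative HTS, concentration-response format. 2,000 cells/well co-treated with 5-fluorouridine and compound, 16 hr in 5% CO2 at 37 °C; ONE-Glo luminescence read after 30 min.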
Hits are given with their value; n = inactive; u = inconclusive; x = no result given; [ ] = dose if it differs, or a comment. Unless noted, the call rests on the fitted dose curve; in most records, active means well fitted curve in the direction sought with a large enough effect; inconclusive means small, poorly fitted or top-dose-only effect, or another doubt; inactive means no such curve, though single readings can be large; an effect the other way counts as inactive or inconclusive.

SMILES	HT1080 IDH1KD tx	DT40 TDP1 no CPT	HT1080NT lethal	IL-1B inflam inh	DT40 TDP1 CPT	ELG1 repair inh
Cc1cccc(N=C2NC(=O)/C(=C/c3cccs3)S2)c1	n	u	n	n	n	u
CCCC(=O)c1ccc(N2CCCCC2)c(F)c1	n	n	n	n	n	u
CC(C)(C)OC(=O)N1CCC(NC(=O)c2[nH]cnc2C(=O)Nc2ccccc2F)CC1	n	u	n	n	u	x
COc1cccc(-c2oc3ccccc3c(=O)c2O)c1	x	27µM	x	x	27µM	x
O=C1OC(Nc2nc(-c3ccc(F)cc3)cs2)c2ccccc21 (stereo not given)	23.1µM	23.1µM	u	-92.1	14.6µM	n
COC(=O)c1ccc(NC(=O)Nc2cccc(F)c2)cc1	u	u	u	-91.8	u	u
CCCCN1CCCc2cc(CN(CCCN3CCOCC3)C(=O)Nc3ccc(OCC)cc3)ccc21	x	18µM	x	x	18µM	x
CCOC(=O)c1c(CSc2ccc(CC)cc2)oc2ccc(O)c(CN(C)C)c12	21µM	7.3µM	u	-101	8.2µM	n
O=C(Oc1c(-c2ccccc2)c(=O)n2c3c(cccc13)CC2)c1ccco1	n	u	n	n	n	u
Cc1cc2c(NC3CCCCC3)ncnc2s1	n	13µM	n	n	u	n
C=CCn1c(C)nc2c(sc3nc4c(cc32)COC(C)(C)C4)c1=O	n	u	n	n	u	u
Cc1nnc(NC(=O)CCSc2ccccc2)s1	n	n	n	n	n	n
Cc1ccc(CCNC(=O)c2cccc(NC3=NC4CS(=O)(=O)CC4S3)c2)cc1 (stereo not given)	n	n	n	n	n	n
CCCn1nc2cc(C(=O)NC3CCCc4ccccc43)ccc2c1OCC (stereo not given)	n	u	n	n	n	n
COc1ccc(CN(C)C(=O)CCNS(=O)(=O)c2ccccc2)c(OC)c1	n	n	n	n	n	x
CCOc1ccc(S(=O)(=O)NCCc2csc(-c3ccc(Cl)cc3)n2)cc1	x	5.8µM	x	x	6.5µM	x
CC(=O)NCCNc1nc2cc(-c3ccc(Cl)cc3C)sc2c(=O)n1C	n	u	n	n	u	x
Cc1ccc2[nH]c3ccccc3c(=O)c2c1	n	11.6µM	n	n	11.6µM	u
CCCN1Cc2cccc(C(=O)Nc3ccc(CN4CCCC4)cc3)c2C1=O	n	23µM	n	-56	n	n
CCC1CCc2sc(C(=O)N(C)CC(=O)Nc3cccc(OC)c3)cc2C1 (stereo not given)	n	u	n	n	u	n
O=C(c1ccc(F)cc1)n1nc(-c2cccnc2)nc1NCc1ccc(F)cc1	x	n	x	x	u	x
CC(C)[C@H](NC(=O)[C@@H]1Cc2ccccc2CN1)C(=O)Nc1ccc2c(c1)OCO2	n	n	n	n	n	n
Cc1ccc(NC(=O)Cn2nc(C)c(S(=O)(=O)N(C)C)c2C)cc1C	n	u	n	n	u	n
CCOC(=O)N1CCN(CC(O)COc2cc(C)cc(C)c2)CC1 (stereo not given)	n	n	n	n	n	n
CCCc1cc(C(=O)N2CCC(n3nccc3NC(=O)c3ccc(OC)cc3)CC2)no1	n	n	n	n	n	n
SMILES	HT1080 IDH1KD tx	DT40 TDP1 no CPT	HT1080NT lethal	IL-1B inflam inh	DT40 TDP1 CPT	ELG1 repair inh
Cc1cccc(NC(=O)CCNS(=O)(=O)c2ccc3c(c2)CCN3C(=O)C2CC2)c1	x	20.6µM	x	x	18.4µM	x
O=C(CSc1n[nH]c(-c2ccccc2)n1)N1CCN(c2ccc(F)cc2)CC1	x	23µM	x	x	u	x
O=C(Cc1ccccc1)Nc1cccc(-c2nnc(-c3ccco3)o2)c1	n	15µM	n	n	u	u
CC1(C(=O)NCC2CCCO2)Oc2cccnc2NC1=O (stereo not given)	n	n	n	n	n	n
CCn1c2ccccc2c2nnc(SCC(=O)N3CC(C)OC(C)C3)nc21 (stereo not given)	n[9.24 µM]	16µM	n	n	u	u
Cc1ccc(NC(=O)Cc2ccccc2)cc1S(=O)(=O)N1CCOCC1	n	n	n	n	n	u
COc1ccc(CNS(=O)(=O)c2cc(-c3cc(C)no3)ccc2C)cc1OC	n	n	n	n	n	23.1µM
Nc1nnc(COc2cccc(C(F)(F)F)c2)s1	n	u	n	n	n	u
Cc1ccc(N2CCN(c3c(CN4CCCC4)c(=O)oc4ccccc34)CC2)c(C)c1	x	u	x	x	16µM	x
CCOC1=C2[C@@H](CN(S(=O)(=O)c3ccc(C)cc3)[C@H]2c2ccccc2Cl)[C@H]2C(=O)N(C)C(=O)[C@H]2C1	n	16µM	n	n	26µM	x
COc1ccc(NC(=O)Nc2nnc(-c3ccncc3)s2)cc1	n	23µM	n	-90	23µM	u
CCn1cc(S(=O)(=O)c2ccc(OC)cc2)c(=O)c2cc(OC)ccc21	n	n	n	n	n	n
Cc1cccc(CNC(=O)CN2C(=O)CCCc3ccccc32)c1	x	n	x	x	n	x
COP(=O)(OC)c1nc(-c2ccc(C)cc2)oc1N1CCCCC1	n	15µM	n	u	u	n
Cc1c(C(=O)NCc2ccc(F)cc2)sc(=O)n1Cc1ccccc1	n	u	n	n	u	x
CCOc1ccccc1CNC(=O)c1cc2c(=O)n(Cc3cccnc3)ccc2nc1C	x	n	x	x	u	x
CCCCNC(=O)CN1C(=O)c2cccnc2Sc2ccccc21	x	u	x	x	n	x
COc1ccccc1CN1C[C@@H]2C[C@@H](c3ccc(C)cc3)N3CCC[C@@]23C1=O	n	u	n	n	n	n
COc1ccc(Br)c(Cn2c(C)c(C(=O)NCc3ccccc3C(F)(F)F)sc2=O)c1	n	u	n	n	u	x
O=C(Nc1ccc(N2CCCCC2)cc1)c1ccccn1	10µM	10µM	9.2µM	n	16µM	u
COc1ccc(NC(=O)Nc2cc(C)ccc2OC)cc1	n	n	n	n	n	u
CCN1CCCc2cc(CN(CCN3CCOCC3)C(=O)Nc3ccc(C)c(C)c3)ccc21	n	26µM	n	u	u	u
CC(=O)c1cccc(-c2cnc3c(NC=O)cc(-c4ccccc4)cn23)c1	n	21µM	n	n	u	x
